Screens as filed in PubChem.
GPR151 ag: human GPR151 activation | PathHunter beta-arrestin GPR151 cells, luminescence | 1% of 650,000 active | activation, % at 11.2 µM; in the data active means activation above about 4.9%;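 further: 0% = median of compound wells and 100% = cells with positive control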
Target sequence (Q8TDV0 whole entry, looked up): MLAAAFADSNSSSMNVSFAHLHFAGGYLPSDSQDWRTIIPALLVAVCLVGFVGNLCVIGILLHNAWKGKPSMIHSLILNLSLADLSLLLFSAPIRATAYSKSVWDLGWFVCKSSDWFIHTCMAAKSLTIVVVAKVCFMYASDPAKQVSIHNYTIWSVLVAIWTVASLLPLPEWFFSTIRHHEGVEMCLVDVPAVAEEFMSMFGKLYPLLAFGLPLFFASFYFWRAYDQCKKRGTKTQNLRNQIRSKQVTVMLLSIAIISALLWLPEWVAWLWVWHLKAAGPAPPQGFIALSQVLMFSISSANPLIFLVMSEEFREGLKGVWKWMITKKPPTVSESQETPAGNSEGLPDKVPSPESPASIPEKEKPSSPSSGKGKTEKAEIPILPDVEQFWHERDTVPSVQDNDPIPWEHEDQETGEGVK
TEAD-YAP block: TEAD-YAP interaction inhibition; HEK-TIYL cells, TEAD-Gal4/YAP UAS-luciferase luminescence; inhibition, % at 9.12 µM; AID 1259422; 1.4% of 640,000 active; in the data active means inhibition above about 32%;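 further: 0% = median of test compound wells and 100% = reference inhibitor wells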
FBW7 act: human FBW7 E3 ligase activation, primary screen. 0.13% of 650,000 active. Q969H0. AlphaScreen FBW7–phospho-cyclin E peptide binding, activator screen. normalized activity (activation), % at 26.1 µM; in the data active means normalized activity above about 1.9%;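 further: purified mutant Fbw7 with reduced substrate affinity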
MITF primary: blocks human microphthalmia-associated transcription factor | inhibition, % at 2.6 µM | AlphaScreen MITF homodimerization, bead proximity signal | 0.91% of 650,000 active | O75030; in the data active means inhibition above about 50%;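 further: 0% = vehicle wells with protein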
MITF inh conf: confirmation of human MITF inhibitors | AlphaScreen MITF homodimerization, biotin/His-MITF beads | shares compounds with MITF primary | AID 1259372 | inhibition, % at 2.6 µM | 16% of 4,700 active;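 active means inhibition above a cutoff derived from the DMSO control wells, cut at about 28% in these data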;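 further: 0% = MITF dimer wells with DMSO only; inhibitors lower the bead chemiluminescence by keeping MITF from dimerizing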
AlphaScreen intf2: optically interferes with AlphaScreen signal; LysRS AlphaScreen counterscreen, signal interference, triplicate; 7.6% of 4,700 active; shares compounds with MITF primary; inhibition, % at 2.6 µM;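 active means inhibition above a cutoff derived from the DMSO control wells, cut at about 30% in these data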
An asterisk follows results filed as active; . = no result given. Rows were chosen to be rich in hits. Some 3.5% of all compounds tested hit in one or more screens of this group.

SMILES	GPR151 ag	TEAD-YAP block	FBW7 act	MITF primary	MITF inh conf	AlphaScreen intf2
CCN1C(=O)NC(c2ccc([N+](=O)[O-])cc2)C(C(=O)OCCc2ccccc2)=C1C (stereo not drawn)	-1	-10	1	76*	2	22
CCOC(=O)c1c(NC(=O)CSc2nnc(CNC(=O)c3ccco3)n2-c2ccc(Br)cc2)sc2c1CCCCC2	2	3	0	-7	.	.
CC(=C/C(=O)O)/C=C/c1ccco1	1	-2	0	68*	-25	-26
NC(=O)c1ccc(-c2nc3ncnc(NCc4ccccc4)c3[nH]2)cc1	2	3	0	8	.	.
O=[N+]([O-])c1ccccc1S(=O)(=O)N1CCN(C2CCCC2)CC1	1	3	0	11	.	.
O=C(Cc1ccc2c(c1)OCO2)Nc1cc(Nc2ccccc2C2=NCCN2)c(Cl)cn1	0	10	0	9	.	.
O=C(CCN1C(=O)c2ccccc2C1=O)CN1CCC(Cn2cnc3ccccc32)CC1	-1	4	0	59*	5	18
CCc1ccccc1Nc1nc(-c2cccc(NC(C)=O)c2)cs1	5	-2	0	53*	7	14
O=C(c1cccnc1)N1CCN(S(=O)(=O)c2ccccc2[N+](=O)[O-])CC1	0	-7	0	-24	.	.
CCOC(=O)c1cc(-c2ccccc2)sc1NC(=O)CCN1CCN(C)CC1	2	-8	0	58*	1	18
CCC(C)NC(=O)C1=CC(c2ccc(OC)c(OC)c2)=NS(=O)(=O)N1C (stereo not drawn)	1	12	0	8	.	.
COc1ccc(OC)c(CN2CCN(C3CCC(C)CC3)CC2)c1 (stereo not drawn)	1	2	0	57*	9	-4
Cn1c(Sc2ccc([N+](=O)[O-])c3cnccc23)nnc1C(F)(F)F	1	-1	0	-12	.	.
COC(=O)CSc1nc2ccc(N)cc2s1	1	6	0	63*	-5	14
CCOc1cccc(OCCCN2CCN(CC)CC2)c1	-2	-2	0	74*	18	16
CN1CCN(Cc2coc3c(Cl)cc(Cl)cc3c2=O)CC1	1	-3	0	64*	0	1
COc1ccc(-n2cccc2/C=C2\NC(=O)N(CC(=O)Nc3ccccc3)C2=O)cc1	2	-3	0	9	.	.
C=CCn1c(SCC(=O)Nc2cccc(C)c2)nnc1-c1ccccc1O	1	13	0	6	.	.
Cc1ccnc2nc(C(=O)OCC(=O)c3cc(F)ccc3F)nn12	1	9	0	0	.	.
CC1CCCCC1NCc1ccc([N+](=O)[O-])cc1 (stereo not drawn)	0	7	0	75*	-9	-4
CCN1CCN(CCOCCOc2ccc(CCC(C)=O)cc2)CC1	1	9	0	66*	7	7
COc1ccccc1CN1CCN(Cc2ccc(OC)c(OC)c2)CC1	0	-1	0	62*	7	13
O=C(CSCc1ccccc1)N1CCC(Cn2cnc3ccccc32)CC1	2	5	0	67*	4	15
O=C(Nc1ccccc1)c1sc(NCC2CCCO2)nc1-c1ccc([N+](=O)[O-])cc1 (stereo not drawn)	-2	4	0	-1	.	.
c1ccc(CSc2nnc(SCc3ccccn3)s2)nc1	0	-62	0	2	.	.
SMILES	GPR151 ag	TEAD-YAP block	FBW7 act	MITF primary	MITF inh conf	AlphaScreen intf2
COCCCNC(=O)Cn1cnc2sc(C)c(S(=O)(=O)N3CCOCC3)c2c1=O	2	-4	0	0	.	.
FC(F)(F)c1cccc(OCc2nn[nH]n2)c1	1	-1	0	1	.	.
CC(C)CNc1ncnc2ccccc12	2	12	0	-11	.	.
COC(=O)COc1ccc(NC(=O)C(c2ccccc2)c2ccccc2)cc1	1	-4	0	17	.	.
N#C/C(=C\c1ccc(OCC(=O)NCC2CCCO2)cc1)C(=O)NCc1ccccc1 (stereo not drawn)	1	7	0	-22	.	.
COc1ccc(NC(=O)c2ccc(S(=O)(=O)N3CCc4ccccc4C3)cc2)c2ccccc12	1	-2	0	17	.	.
CCOc1c[nH]c(C(=O)Nc2ccc(Cl)c(Cl)c2)cc1=O	-8	-47	0	0	.	.
CSc1ccc(CNc2ncc(-c3cccc([N+](=O)[O-])c3)n2C)cc1	0	-2	0	50	.	.
CN1CCN(CC(O)Cn2cc(/C=N/O)c3ccccc32)CC1 (stereo not drawn)	-2	-3	0	59*	13	11
O=C(NCc1ccccc1F)c1ccco1	1	3	0	4	.	.
CC1CCCCN1Cc1ccccc1C#N (stereo not drawn)	2	1	0	71*	-12	-7
